Assay outcomes: PubChem BioAssay, several laboratories
Rin1 Abl inh – inhibitors of Rin1-Abl protein binding, primary screen, biochemical, TR-FRET. Tyrosine-protein kinase ABL1 (Homo sapiens) + Ras and Rab interactor 1 (Homo sapiens), …. inhibition, % at 7.35 µM. actives 0.4% (n = 360,000); in the data active means inhibition above about 5%, passing the limit was not always enough
UHRF1 binding – UHRF1 methylated DNA binding inhibitors, primary screen, counter-screen for MBD2 inhibitor project, biochemical, TR-FRET, human UHRF1, single concentration | AID 687016, 2013 | actives 0.75% (n = 370,000) | E3 ubiquitin-protein ligase UHRF1 (Homo sapiens), Q96T88 | inhibition, % at 4.4 µM | UHRF1 binding to methylated oligo;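 further: UHRF1 SRA domain binding a hemimethylated CpG hairpin DNA probe; 0% = median of test compound wells and 100% = reference inhibitor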
KLK7 zymogen act – proKLK7 zymogen activators, primary screen, biochemical, fluorescence intensity. Kallikrein-7 (Homo sapiens), P49862. purified proKLK7, EDANS-DABCYL substrate fluorescence; 100% is mature enzyme control, 0% vehicle. activation, % at 7 µM. actives 0.9% (n = 370,000);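 active means activation above the mean of all tested compounds plus 3 SD, computed per campaign excluding outliers beyond control limits, cut at about 13% in these data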
LEDGF integ inh – blockers of LEDGF/p75-dependent integrase strand transfer – biochemical, TR-FRET, high throughput, primary screen; AID 743269, 2014; actives 0.64% (n = 370,000); inhibition, % at 3.7 µM; HIV-1 integrase (with human LEDGF/p75); TR-FRET IN-LEDGF/p75 DNA integration, Eu/Cy5;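 active means inhibition above the screen-wide mean plus 3 SD, cut at about 13% in these data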;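 further: signal is the Cy5 over europium emission ratio at 671 and 618 nm; 0% = plate median of compound wells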
MBD2 DNA inh – inhibitors of MBD2 binding to methylated DNA, primary screen, biochemical, TR-FRET, DNA-binding domain, human; Methyl-CpG-binding domain protein 2 (Homo sapiens), Q9UBB5; MBD2 binding to methylated oligonucleotide; inhibition, % at 4.4 µM; actives 0.31% (n = 370,000); in the data active means inhibition above about 13%
Neddylation inh – inhibitors of cullin neddylation, primary screen, biochemical, TR-FRET, uHTS, NAE and Ubc12. calls only at 25 µM. AID 651699, 2012. NEDD8-conjugating enzyme Ubc12 (Homo sapiens) + NEDD8-activating enzyme E1 regulatory …. actives 0.58% (n = 360,000); in the data active means inhibition above about 36%
UHRF1 DNA bind – UHRF1 methylated DNA binding inhibitors, counter-screen for MBD2 inhibitor project, biochemical, TR-FRET, human UHRF1; inhibition, % at 4.4 µM; shares compounds with MBD2 DNA inh; actives 25% (n = 1,000); UHRF1 binding to methylated oligonucleotide;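 further: UHRF1 SRA domain binding a labeled hemimethylated CpG hairpin DNA; 0% = vehicle only and 100% = reference inhibitor with vehicle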
MBD2 confirm – inhibitors of MBD2 binding to methylated DNA, confirmation, biochemical, TR-FRET, DNA-binding domain, human. inhibition, % at 4.4 µM. AID 720531, 2013. shares compounds with MBD2 DNA inh. actives 26% (n = 1,000). TR-FRET MBD2-DBD binding to methylated oligonucleotide; in the data active means inhibition above about 14%
The depositor's hits bear a star; i = inactive; nt = no result given. Sampled rows, rich in hits. Any-hit rate of the full collection: about 3.1%. Unless noted, no stated cut-off is given here; in the data, active means inhibition above about 21%; inactive means the rest.

SMILES	Rin1 Abl inh	UHRF1 binding	KLK7 zymogen act	LEDGF integ inh	MBD2 DNA inh	Neddylation inh	UHRF1 DNA bind	MBD2 confirm
COCCCN1C(=O)C(=O)/C(=C(/O)c2ccccc2)C1c1ccc(N(C)C)cc1 (configuration not stated)	1	-1	0	2	2	i	nt	nt
Cc1ccc(F)c(NC(=O)c2c(-c3ccccc3)noc2C)c1	0	0	0	2	-1	i	nt	nt
CC(Sc1nnnn1C)C(=O)Nc1nc(-c2ccc(F)c(F)c2)cs1 (configuration not stated)	1	27*	0	11	18*	i	2	4
COc1ccc(OC)c(NC(=O)Cn2cc(C#N)c3cc(Br)ccc32)c1	-7	2	0	-5	3	i	nt	nt
CS(=O)(=O)Nc1cccc(NC(=O)c2ccc(-n3ccnc3)c3ccoc23)c1	-3	18	1	9	14*	i	13	13
COC(=O)C(=Cc1ccncc1)c1cccc2ccccc12	1	0	0	2	40*	i	7	2
COc1ccc(/C=C/C(=O)NNC(=O)c2ccncc2)c(OC)c1	2	-3	0	2	-4	i	nt	nt
O=C(CCCN1C(=O)/C(=C/c2ccccc2)SC1=S)Nc1ccc(C(=O)O)c(O)c1	1	0	0	2	-5	i	nt	nt
Cc1ccc(CNC(=O)c2ccc(CS(=O)(=O)c3ccccc3C)o2)cc1	1	-3	-1	2	33*	i	4	6
O=C(CSc1nc2ccsc2c(=O)n1CC1CCC(C(=O)O)CC1)c1ccc(Cl)cc1 (configuration not stated)	3	14	0	-1	19*	i	16	10
CCCN1CCN(CCCNC(=O)c2cc3c(=O)[nH]c4ccccc4c3s2)CC1	-2	-4	5	1	-4	nt	nt	nt
COc1ccc(-c2noc(C3CCCN(C(=O)Nc4cccc(C)c4)C3)n2)cc1 (configuration not stated)	nt	6	-1	-5	-1	nt	nt	nt
COC1=C[C@H](C(=O)N[C@H]2CCCC[C@@H]2NC(C)=O)[C@H](C)[C@@H](c2ccccc2)CC1=O	nt	3	0	2	-3	nt	nt	nt
CCOc1ccccc1NC=C1C(=O)OC(C)(C)OC1=O	3	3	-1	-4	13*	i	6	3
CCSC1=N/C(=C\c2ccc(-c3ccccc3[N+](=O)[O-])o2)C(=O)S1	0	-8	0	1	-4	i	nt	nt
COc1ccccc1CNC(=O)C[C@H]1CC[C@H]2[C@H](COc3ccc(NS(=O)(=O)c4ccc(C)cc4)cc3C(=O)N2C)O1	nt	1	0	-1	18*	nt	5	6
O=C1NC[C@@H](CCCCN2C[C@H](Cc3ccccc3)N(CC3CCCCC3)C(=O)C2=O)N(CCc2ccccc2)C1=O	nt	-2	0	0	-5	i	nt	nt
CC(C)(C)c1nnc(N/N=C/c2cc(Br)ccc2O)n(N)c1=O	-2	-9	-1	-7	-8	i	nt	nt
CCCc1nc2c3ccccc3ccn2c1Cc1ccc(OC)cc1C	-1	26*	-1	4	16*	i	10	6
CCOc1ccc(NC(=O)CN(C)C(=O)c2csc3c2CCCC3)cc1OCC	0	6	1	-2	-2	i	nt	nt
